# Source: PubChem BioAssay (several laboratories)
# This is a sample that favours compounds with a hit; in the whole collection about 2.2% have one here.
# Ba/F3 V617F tox – reduced viability of JAK2V617F-dependent Ba/F3 cells, primary screen, JAK2V617F inhibitor project, cell-based, Ba/F3 EpoR-JAK2V617F, luminescence; actives 1.1% (n = 220,000); inhibition, % at 5.6 µM; ATP luminescence;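 active = inhibition above the campaign mean plus 3 SD over all tested compounds, cut at about 24% in these data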;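 also: cytokine-independent growth of Ba/F3 cells driven by EpoR plus mutant JAK2; 0% = DMSO-treated cells and 100% = JAK inhibitor I control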
# IEC-6 tox – cytotoxicity in IEC-6 intestinal epithelial cells, primary screen, cytotoxicity control for KLF5 inhibitor project, cell-based, luminescence | IEC-6 cytotoxicity, luminescence viability | AID 1825, 2009 | inhibition, % at 5 µM | actives 0.78% (n = 290,000); in the data active = inhibition above about 22%;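 also: 0% = plate median of test compound wells and 100% = cytotoxic reference compound wells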
# aSyn UTR inh – MLPCN primary screen, SNCA 5' untranslated region; alpha-synuclein 5'UTR reporter, inhibitor activity; inhibition, % (tested at 7.5 µM); actives 0.82% (n = 300,000); AID 1813, 2009; in the data active = inhibition above about 60%; inconclusive = no clear call, values can overlap the other calls;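 also: H4 neuroglioblastoma cells stably carrying SNCA 5'UTR luciferase fusion; 0% = DMSO wells and 100% = positive control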
# BaF3 tox – parental Ba/F3 cell viability inhibition, counter-screen for JAK2V617F inhibitor project, murine pro-B, CellTiter-Glo luminescence; inhibition, % at 5.6 µM; AID 1486, 2009; CellTiter-Glo ATP luminescence; actives 1.1% (n = 220,000);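 active = inhibition above a per-campaign cutoff, the mean inhibition of all tested compounds plus 3 SD, cut at about 27% in these data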;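 also: 0% = DMSO wells and 100% = JAK Inhibitor I control wells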
# KLF5 inh – KLF5 expression inhibitors, primary screen, DLD-1 cells, luminescence; actives 0.23% (n = 290,000); inhibition, % at 5 µM; DLD-1 KLF5 promoter-luciferase reporter;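 active = inhibition above a per-plate limit of that plate's mean compound inhibition plus 3 SD, cut at about 60% in these data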;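 also: 0% = DMSO wells and 100% = LY294002 at 200 µM; higher means less KLF5 promoter-driven luciferase light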
# APP 5UTR inh – inhibitors of APP translation via 5'UTR reporter, primary screen, APP 5'UTR luciferase, SH-SY5Y cells | AID 1285, 2008 | SH-SY5Y APP 5'UTR-luciferase reporter, luminescence | inhibition, % at 2 µM | actives 0.82% (n = 190,000);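 active = inhibition above a set limit, derived from the sample mean plus 3 SD, cut at about 45% in these data; inconclusive = one replicate passes the limit while the other fails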
# * = called active by the depositor; ? = inconclusive; / = no result shown.
SMILES,Ba/F3 V617F tox,IEC-6 tox,aSyn UTR inh,BaF3 tox,KLF5 inh,APP 5UTR inh
CC(NC(=O)CCc1nnc(-c2ccc(-c3ccccc3)cc2)o1)c1nccs1 (configuration not stated),-1,-8,89*,7,-86,34
O=c1[nH]c(CN2CCN(c3ccc(O)cc3)CC2)nc2scc(-c3ccc(Cl)cc3)c12,4,20,25,9,-8,62*
CC(C)c1ccc2c(c1)CCC1C(C)(CN)CCCC21C (configuration not stated),96*,-2,97*,79*,-19,/
CCOC(=O)c1[nH]c(C=O)c(C(=O)OCC)c1C,4,-4,2,3,42,91*
C/C(N)=C(/C#N)C(=O)COC(=O)CCSc1ccccc1Cl,-3,1,-6,2,-13,81*
CN1/C(=C\C(=O)C[n+]2ccc(C(=O)c3ccccc3)cc2)C(C)(C)c2ccccc21,-2,1,14,-1,-28,-11
CC(=O)N1CCC(C(=O)OCc2ccccc2F)(c2ccccc2)CC1,/,4,-1,/,-6,/
CC12CN(C(=O)c3ccc(Cl)cc3)C3(C#N)CC1CCC23C (configuration not stated),0,1,9,8,-38,8
Cc1cc(Cn2nnc3ccccc32)c(O)c(C(C)(C)C)c1,/,/,2,/,/,/
Cc1noc(C)c1C1(O)CCCCCCCCCCC1,36*,1,1,55*,-11,-10
CN1/C(=C\C(=O)CN2C(=O)NC3(CCCCCC3)C2=O)C(C)(C)c2ccccc21,41*,2,13,46*,-28,16
CC(=O)Nc1cccc(OCC(=O)NC(C)C(C)C)c1 (configuration not stated),-1,3,8,1,-3,69*
CCNc1nc(C)c2cc(Br)c(=O)n(CC)c2n1,-1,15,76*,4,13,17
O=C(Nc1ccccc1)C(=O)Nc1ccc2c(c1)N(C(=O)C1CC1)CCC2,/,/,-121,/,/,/
CC(=O)C1=C(C)NC(SCC(N)=O)=C(C#N)C1CC(C)C (configuration not stated),-2,3,1,0,-9,-33
CC(C)(C)C(=O)Nc1c2c(nn1-c1ccccc1)CSC2,/,-12,-3,/,-26,/
CC1=CC(C)C(COC(=O)CN2CCCCC2)C(C)C1 (configuration not stated),0,-7,31,-2,-31,/
COc1cc(/C=C2\SC(N)=NC2=O)ccc1O,/,8,7,/,-30,/
COc1ccc2[nH]c3c(NCCC4=CCCCC4)ncnc3c2c1,64*,20,-195,75*,-137,-75
CCc1ccc(/C=C2\SC(=S)N(CCCC(=O)Nc3ccc(C(=O)O)cc3)C2=O)cc1,/,10,109*,/,29,/
c1ccc(CN2CCN(c3ncccn3)CC2)cc1,/,5,-14,/,-13,/
COc1cccc(/C=N/NC(=O)C(=O)Nc2ccccc2OC(F)(F)C(F)F)c1O,-3,2,71*,0,13,33
Cc1sc2nc(CN(Cc3cccs3)C(=O)C3CC3)[nH]c(=O)c2c1C,11,-7,-1,86*,-25,11
Cc1c(C(=O)NCC2CCCO2)oc2ccc(S(=O)(=O)N3CCCC3)cc12 (configuration not stated),2,0,3,6,12,7
N#CCSc1nc2ccccc2c2nc3ccccc3n12,63*,5,-19,49*,-22,21
SMILES,Ba/F3 V617F tox,IEC-6 tox,aSyn UTR inh,BaF3 tox,KLF5 inh,APP 5UTR inh
O=C(CCNS(=O)(=O)c1ccccc1)OCC(=O)c1ccc[nH]1,/,/,8,/,/,/
O=C(Nc1n[nH]c(C(F)(F)F)n1)C1CC1,3,-1,-11,4,25,21
COc1ccccc1N1CCN(CCCn2c(=S)[nH]c3ccccc3c2=O)CC1,/,8,-2,/,-24,/
CC(Oc1cccc(Cl)c1)C(=O)N1CCCN(C)CC1 (configuration not stated),/,-6,-1,/,-8,/
Cc1ccccc1NC(=S)N(CCCN1CCCCC1)Cc1ccco1,0,-3,13,5,13,5
COc1cc(C(=O)N/N=C(\C)c2ccc3c(c2)OCO3)cc(OC)c1OC,73*,89*,11,72*,31,91*
CCc1ccc(-c2cn3nc(C)c(C)nc3n2)cc1,-2,-3,87*,9,-129,-2
CCCC(=O)NC(c1ccc2c(c1)OCO2)c1cc(Cl)c2cccnc2c1O (configuration not stated),-5,-9,80*,-1,15,75*
N/C(=N\OC(=O)c1ccc(Cl)cc1)c1ccccn1,7,9,63*,9,56,-185
C[C@@H]1C[C@H](O)c2cc(Cl)ccc2N1,0,1,2,4,-31,-11
O=C(Nc1sc2c(c1C(=O)c1ccccc1)CCCC2)c1cccnc1,-1,-5,44,5,-19,2
COc1ccc(C(=O)NNC2CC(=O)N(Cc3ccc(Cl)cc3)C2=O)cc1OC (configuration not stated),1,-4,9,4,-2,8
CN(C)c1ccc(N2C(=NC(=O)COc3ccccc3)SC3CS(=O)(=O)CC32)cc1 (configuration not stated),/,-1,-21,/,-34,/
Cc1ccc(C)c(OCC(O)CN2CCC(CN3C(=O)c4cccc5cccc(c45)C3=O)CC2)c1 (configuration not stated),-2,-5,4,6,9,69*
CC(=O)c1sc2c(c1OC(=O)c1ccc(Cl)cc1Cl)c(=O)n(-c1ccccc1)c(=S)n2-c1ccccc1,5,-1,101*,2,9,/
O=C(c1ccc(F)cc1)N(C(=O)c1ccc(F)cc1)c1ncccn1,-2,-1,8,2,-32,71*
COc1cccc(CNC(=O)c2cc3c(cc2Cl)N2CCCCCC2=NS3(=O)=O)c1,/,/,6,/,/,/
CCC(=O)c1cn(CC(=O)OC)c2ccccc12,-3,-5,-18,2,-28,68*
O=C(O)c1ccc(Oc2ccc(S(=O)(=O)c3ccc(C(=O)O)c(C(=O)O)c3)cc2)cc1,/,-3,18,/,-21,/
O=C1C=C(c2ccccc2)C[C@H](c2cccs2)[C@H]1n1nnc([N+](=O)[O-])n1,1,-5,88*,6,-38,15
O=C1[C@@H]2Cc3c([nH]c4ccccc34)C(c3ccccc3)N2C(=O)CN1C1CC1 (some centres not stated),/,-11,18,/,0,/
CC(=O)Nc1cccc(NC(=S)Nc2cccc(Cl)c2C)c1,-2,3,-26,90*,-18,-4
